Data reported in PubChem BioAssay (NCATS).
Inconclusive results are not listed. Where a call stands in place of a potency, no number is given. Calls of active or inactive are those of the source. Unless noted, the call rests on the fitted dose curve; in most records, active means well fitted curve in the direction sought with a large enough effect; inconclusive means small, poorly fitted or top-dose-only effect, or another doubt; inactive means no such curve, though single readings can be large; an effect the other way counts as inactive or inconclusive.

Columns and labels:
[1] = P-glycoprotein substrates identified in KB-8-5-11 adenocarcinoma cell line, qHTS therapeutic library screen (AID 1346987); further: nearly all actives have a fitted effect of over 65% in size; further: potency means the concentration at half of the fitted maximal effect
Procedure, shortened: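 Compounds are pinned in dose-response onto KB-8-5-11 cells (500 cells/well, colchicine-free medium) and left 72 h at 37 degree C. CellTiter-Glo luminescence then yields AC50 values.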

[2] = Primary redox qHTS assay for identification of artifact compounds. (AID 1845223)
Procedure, shortened: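 Redox-cycling detection via DTT (250 uM final) oxidation coupled to Amplex Red (25 uM)/HRP (250 mU/mL) in HBSS. 15 min preincubation plus 30 min after DTT, room temperature. Ex/Em 525/598 nm; 4-parameter Hill fit against DMSO and 10 uM DA3003.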

CAOV3 = test: Primary qHTS to identify gynecologic anti-cancer compounds using libraries of approved drugs and bioactive compounds (AID 1345084); conditions: Gynecologic cancer cell panel viability, ATPlite luminescence, 48 h; series mostly up to 57.5 µM; further: nearly all actives have a fitted effect of over 55% in size; further: potency means the concentration at half of the fitted maximal effect
Procedure, shortened: (§1)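 Cell viability after 48 h drug treatment, ATPlite luminescence readout; five doses.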

HeLa = test: as above; conditions: Gynecologic cancer cell panel viability, ATPlite luminescence, 48 h; series mostly up to 57.5 µM
Procedure, shortened: as §1

JEG-3 = test: as above; conditions: Gynecologic cancer cell panel viability, ATPlite luminescence, 48 h; series mostly up to 57.5 µM
Procedure, shortened: as §1

[3] = Primary qHTS for inhibitors of nuclear receptor binding SET domain protein 2 (NSD2) in an RCH-ACV wild type WT cells (2C) (AID 1645877); further: nearly all actives have a fitted effect of over 70% in size; further: potency means the concentration at half of the fitted maximal effect
NIH3T3 = test: Cytotoxic Profiling of Annotated Libraries Using Quantitative High-Throughput Screening (AID 1296008); conditions: Five cell lines viability, CellTiter-Glo ATP luminescence, 48-72 h; max response: stronger effect = lower value; further: nearly all actives have a fitted effect of over 60% in size; further: potency means the concentration at half of the fitted maximal effect
Procedure, shortened: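 Cells exposed to compounds for 48 or 72 hr at 37 degrees Celsius. Viability read as ATP-coupled luminescence with CellTiter-Glo after 10 min at room temperature.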

SKOV3 = test: Primary qHTS to identify gynecologic anti-cancer compounds using libraries of approved drugs and bioactive compounds (AID 1345084); conditions: Gynecologic cancer cell panel viability, ATPlite luminescence, 48 h; series mostly up to 57.5 µM; further: nearly all actives have a fitted effect of over 55% in size; further: potency means the concentration at half of the fitted maximal effect
Procedure, shortened: as §1

[4] = system: Zika virus NS2B-NS3 protease (unlinked complex); test: Primary screen GU Rhodamine qHTS for Zika virus inhibitors: Unlinked NS2B-NS3 protease assay (AID 1347159); further: nearly all actives have a fitted effect of over 60% in size; further: potency means the concentration at half of the fitted maximal effect
Procedure, shortened: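 Enzyme 25 nM in Tris-HCl pH 8.0 + 0.01% Tween 20; compounds up to 114 microM, 15 min RT dark; + Rhod110 substrate 1.5 microM; read t0 and 15 min; delta fluorescence → % inhibition → 4-parameter Hill fit.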

[5] = Cytotoxicity counterscreen for inhibitors of SARS-CoV-2 cell entry (AID 1645845; calls by dose curve; further: potency means the concentration at half of the fitted maximal effect; nearly all actives have a fitted effect of over 50% in size)
Procedure, shortened: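 Counterscreen run in the same HEK293-ACE2 line as the pseudotyped-particle entry assay, without particles. Viability after 48 h at 37 C was read as ATP luminescence, scaled between cell-containing and cell-free wells.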

[6] = qHTS drug screen for cell cycle checkpoint inhibitors in PARPi-resistant BRCA-mutant ovarian cancer cell lines. (AID 1963452; calls by dose curve); conditions: PEO1/OlaR viability, CellTiter-Glo luminescence, 96 h, stronger effect = lower value
Procedure, shortened: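 PEO1, PEO4 and PEO1/OlaR ovarian cancer cells, 600 per well, exposed 96 h at 37C to a dilution series. Viability read by CellTiter-Glo luminescence, normalized to DMSO and empty wells; activity summarized as Z-AUC.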

[7] = P-glycoprotein substrates identified in KB-3-1 adenocarcinoma cell line, qHTS therapeutic library screen (AID 1346986); further: nearly all actives have a fitted effect of over 60% in size
Procedure, shortened: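 In 1536-well format, 500 cells/well received pinned compound titrations and were incubated 72 h, 5% CO2. Viability was read by CellTiter-Glo; cytotoxic if AC50 < 10 uM and efficacy >50%.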

[8] = target: Catechol O-methyltransferase (Homo sapiens) (UniProt P21964); test: Confirmatory Screen for Target Class Profiling of Small Molecule Inhibitors of Methyltransferases (AID 1745852); conditions: MTase-Glo luminescence, SAH detection, recombinant enzyme; measured here: COMT max response; stronger effect = lower value
Sequence of Catechol O-methyltransferase (Homo sapiens) (P21964 whole entry, looked up): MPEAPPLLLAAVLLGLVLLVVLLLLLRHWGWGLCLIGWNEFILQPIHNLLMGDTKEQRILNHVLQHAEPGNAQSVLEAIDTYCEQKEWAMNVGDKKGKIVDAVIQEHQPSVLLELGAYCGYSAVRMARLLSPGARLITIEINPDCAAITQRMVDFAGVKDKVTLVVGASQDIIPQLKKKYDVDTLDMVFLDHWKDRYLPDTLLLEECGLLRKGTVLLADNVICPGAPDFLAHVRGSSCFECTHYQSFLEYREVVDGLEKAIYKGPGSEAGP

[9] = target: Guanidinoacetate N-methyltransferase (Homo sapiens) (UniProt Q14353); test: as above; conditions: activity change, negative = inhibition: at 57.3 µM (top of the series) unless noted
[10] = target: Nicotinamide N-methyltransferase (Homo sapiens) (UniProt P40261); test: as above; conditions: MTase-Glo luminescence, SAH detection, recombinant enzyme; measured here: NNMT max response; stronger effect = lower value
Sequence of Nicotinamide N-methyltransferase (Homo sapiens) (P40261 whole entry, looked up): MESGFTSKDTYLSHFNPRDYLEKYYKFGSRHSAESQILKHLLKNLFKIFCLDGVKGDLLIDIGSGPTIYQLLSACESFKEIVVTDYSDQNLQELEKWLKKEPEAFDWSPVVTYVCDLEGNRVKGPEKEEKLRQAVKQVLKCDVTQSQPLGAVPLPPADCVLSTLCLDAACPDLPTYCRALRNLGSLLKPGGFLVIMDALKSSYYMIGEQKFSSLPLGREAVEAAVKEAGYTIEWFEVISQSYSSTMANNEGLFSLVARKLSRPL

[11] = target: Phenylethanolamine N-methyltransferase (Homo sapiens) (UniProt P11086); test: as above; conditions: MTase-Glo luminescence, SAH detection, recombinant enzyme; measured here: PNMT max response; stronger effect = lower value
Sequence of Phenylethanolamine N-methyltransferase (Homo sapiens) (P11086 whole entry, looked up): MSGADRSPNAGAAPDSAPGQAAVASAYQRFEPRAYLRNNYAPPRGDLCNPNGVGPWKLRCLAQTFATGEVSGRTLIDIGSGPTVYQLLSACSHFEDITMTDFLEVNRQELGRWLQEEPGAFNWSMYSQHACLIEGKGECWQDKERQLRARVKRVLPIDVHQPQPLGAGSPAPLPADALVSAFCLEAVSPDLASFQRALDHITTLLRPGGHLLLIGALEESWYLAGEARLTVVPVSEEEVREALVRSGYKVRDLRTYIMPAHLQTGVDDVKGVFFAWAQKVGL

HACAT = test: qHTS assay to identify novel small-molecules to repurpose for Merkel cell carcinoma treatment (AID 1296009); conditions: MCC and control cell lines, CellTiter-Glo viability, 72 h; at 44.8 µM (top of the series) unless noted; further: nearly all actives have a fitted effect of over 60% in size
Procedure, shortened: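 Dose-response viability screen; 72 hr exposure at 37 degree celsius; CellTiter-Glo added, 10 min room temperature, luminescence read; RLUs scaled between no-cell and DMSO wells.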

SMILES: O=C(OC[C@H]1O[C@@H](Oc2ccc(O)cc2CO)[C@H](O)[C@@H](O)[C@@H]1O)c1ccccc1
- Potency [1]: inactive
- Potency [2]: inactive
- Potency (CAOV3): inactive
- Potency (HeLa): inactive
- Potency (JEG-3): inactive

SMILES: C=C1C[C@]2(O)[C@@]3(C)CCC(=O)C(C)(C)C3=C(O)C(=O)[C@@]2(C)[C@@H]2C(=O)O[C@@](C)(C(=O)OC)C(=O)[C@@]12C
- Potency [1]: inactive
- Potency [3]: inactive
- max response (NIH3T3): 1.84% (inactive)
- Potency (CAOV3): inactive
- Potency (HeLa): inactive
- Potency (JEG-3): inactive
- Potency (SKOV3): inactive

SMILES: C[C@@H]1CN(Cc2ccc(F)cc2)CCN1C(=O)COc1ccc(Cl)cc1NC(N)=O
- Potency [4]: inactive
- Potency [5]: 2.51 µM (active)
- Potency [2]: inactive
- Z-AUC [6]: -0.0879 (inactive)
- Z-AUC ([6]; measured here: PEO1 parental Z-AUC): -1.28
- Z-AUC ([6]; measured here: PEO4 Z-AUC): 0.406
- Potency (HeLa): inactive
- Potency (JEG-3): inactive
- Potency (SKOV3): 3.16 µM (active)

SMILES: C[C@]12CC[C@H](O[C@@H]3O[C@H](CO)[C@@H](O)[C@H](O)[C@H]3O[C@@H]3O[C@H](CO)[C@@H](O)[C@H](O)[C@H]3O)CC1=CC[C@@H]1[C@@H]2CC[C@]2(C)[C@@H](C3=CC(=O)OC3)CC[C@]12O
- Potency [4]: inactive
- Potency [3]: 4.3 µM (active)
- Potency [2]: inactive
- max response (NIH3T3): 1.49% (inactive)
- Potency (CAOV3): inactive
- Potency (JEG-3): inactive

SMILES: C=C(CO)C(=O)O[C@H]1CC(=C)[C@@H]2C[C@H](O)C(=C)[C@@H]2[C@H]2OC(=O)C(=C)[C@@H]21
- Potency [7]: inactive
- Potency [1]: inactive
- Potency [3]: 2.01 µM (active)
- activity [8]: -80.9%
- activity change, negative = inhibition [9]: -4.37%
- activity [10]: -6.26%
- activity [11]: -8.66%
- Potency [2]: inactive
- Potency (CAOV3): inactive
- Potency (HeLa): inactive
- Potency (JEG-3): inactive
- Potency (SKOV3): inactive

SMILES: C[C@@H]1[C@H](O)[C@@H](C)/C=C/C=C/CC/C=C/C=C/C=C/C=C/[C@H](O[C@H]2O[C@@H](C)[C@H](O)[C@@H](N)[C@H]2O)C[C@@H]2O[C@](O)(C[C@@H](O)[C@H](O)CC[C@@H](O)C[C@@H](O)C[C@@H](O)CC(=O)O[C@H]1C)C[C@H](O)[C@H]2C(=O)O
- Potency [7]: inactive
- Potency [1]: inactive
- Potency [4]: 8.91 µM (active)
- outcome (HACAT): inactive [at 17.4 µM]
- Potency (CAOV3): inactive
- Potency (HeLa): inactive
- Potency (JEG-3): inactive

SMILES: C[C@]12CC[C@H](O)C[C@H]1CC[C@@H]1[C@@H]2[C@H](O)C[C@]2(C)[C@@H](c3ccc(=O)oc3)CC[C@]12O
- Potency [1]: 51.7 nM (active)
- Potency [3]: 0.0459 µM (active)
- Potency [2]: inactive
- Potency (CAOV3): 0.1 µM (active)
- Potency (HeLa): 0.112 µM (active)
- Potency (JEG-3): inactive

SMILES: C[C@@]1(CO)[C@H](O)CC[C@@]2(C)[C@H]1CC[C@H]1C[C@@H]3C[C@@]12CC[C@]3(O)CO
- Potency [2]: inactive
- Potency (NIH3T3): 6.4 µM (active)
- Potency (CAOV3): inactive
- Potency (JEG-3): inactive

SMILES: C=C1[C@@H](C)[C@H]2[C@H](Cc3ccccc3)NC(=O)[C@]23[C@H](OC(C)=O)/C=C/[C@](C)(O)C(=O)[C@@H](C)C/C=C/[C@H]3[C@@H]1O
- Potency [1]: 9200 nM (active)
- Potency [4]: inactive
- Potency [2]: inactive
- Potency (HeLa): inactive
- Potency (JEG-3): inactive

SMILES: CCC1=CC2CN3CCc4c([nH]c5ccccc45)[C@@](C(=O)OC)(C2)[C@@H]13
- Potency [4]: inactive
- Potency [2]: inactive
- Potency (CAOV3): inactive
- Potency (HeLa): inactive
- Potency (JEG-3): inactive

SMILES: CC1=C[C@H]2O[C@@H]3[C@H](O)[C@@H](O)[C@](C)([C@@]2(CO)C[C@@H]1O)[C@]31CO1
- Potency [1]: 2060 nM (active)
- Potency [4]: inactive
- Potency [2]: inactive
- Potency (CAOV3): 11.2 µM (active)
- Potency (HeLa): 12.6 µM (active)

SMILES: C[C@]12CC[C@H](O)C[C@H]1CC[C@@H]1[C@@H]2[C@H](O)C(=O)[C@]2(C)[C@@H](c3ccc(=O)oc3)CC[C@]12O
- Potency [1]: 25.9 nM (active)
- Potency [4]: inactive
- Potency [3]: 0.0515 µM (active)
- Potency [2]: inactive
- max response (NIH3T3): -1.67% (inactive)

SMILES: CC[C@@]1(O)C(=O)OCc2c1cc1n(c2=O)Cc2cc3c(OC)cccc3nc2-1
- Potency [1]: 805 nM (active)
- Potency [4]: inactive
- Potency (SKOV3): 0.447 µM (active)
